From PubChem BioAssay (NCI)
Values joined by “and” are separate entries in the source; they are usually repeats but may differ in a detail not shown here. Equal values may be shown once. This is part of a sample that, as a whole, favours compounds with a hit. Of some 83,000 tested, about 20% had one in any assay.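 Activity criterion: percent growth below 10, measured after cells in 96-well plates were exposed to a single compound concentration for 48 hours.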 Active and inactive are the calls of the source.

What follows are molecules tested on HOP-62 NSCLC (assay: NCI-60 one-dose screen, 48 h (100 = growth as untreated, 0 = no growth, -100 = all killed)). Settings: 10 µM unless noted.

Compound | growth
COc1ccc(C/C(C)=C(/c2ccc(OCCN3CCCC3)cc2)c2ccc(OC(=O)NCc3ccccc3)cc2)cc1 | 91.9% (inactive)
CCN(CC)CCOc1ccc(/C(=C(\Cl)c2ccccc2)c2ccccc2)cc1 | -40% (active) and 61.3% (inactive)
Cc1ccc(/C=C2\COc3ccc(O)c(O)c3C2=O)cc1 | -1.56% (active)
COc1ccc2c(c1)oc1c(C)c3c(c(C)c12)C(=O)N(Nc1ccccc1)C3=O | 88.9% (inactive)
CCC(=C(c1ccc(OCCCN(C)C)cc1)c1ccc(OCCCN(C)C)cc1)c1ccc(Cl)cc1 | -78% (active)
CCOC(=O)c1c(-c2ccc(C)cc2)c(C#N)c(=O)n(-c2cccc(C(F)(F)F)c2)c1N | 99.8% (inactive)
S=c1nc(CS)[nH]c2ccccc12 | 89.6% (inactive)
O=C(N/N=C/c1ccc(O)cc1O)c1cccc(Nc2ccnc(C(F)(F)F)c2)c1 | 14.3% (inactive)
CCN(CC)CCCN1C(=O)c2c(c(C)c3c(oc4cc(OC)ccc43)c2C)C1=O | 109% (inactive)
Cc1ccc(NC(=O)c2ccc(CN3CCN(C)CC3)cc2)cc1Nc1nccc(-c2cccnc2)n1 | 84.9% (inactive)
COc1cc(/C=C2/C=C(c3ccc(C(C)(C)C)cc3)N(CCc3ccc(S(N)(=O)=O)cc3)C2=O)cc(OC)c1OC | 77% (inactive)
O=c1c(/C=C/c2ccco2)nnc2sc(Nc3ccc(Cl)cc3)nn12 | 89% (inactive)
Nc1[nH]nc(Nc2ccccc2)c1-c1nc2ccccc2s1 | 28.6% (inactive)
CCCCCCCCn1ccc2cc(NC(=O)CN3CCN(c4nc(C)cc(N5CCCCC5)n4)CC3)ccc21 | 100% (inactive)
CC/C(=C(/c1ccc(O)cc1)c1ccc(OCCN2CCCCCC2)cc1)c1ccc(Cl)cc1 | 98.8% (inactive)
C=C(C)[C@@H]1CC[C@]2(C(=O)N3CCN(C)CC3)CC[C@]3(C)[C@H](CC[C@@H]4[C@@]5(C)CC(CCCNC(C)=O)(CCCNC(C)=O)[C@H](OC(C)=O)C(C)(C)[C@@H]5CC[C@]43C)[C@@H]12 | 103% (inactive)
CCN(c1cc(-c2ccc(CN3CCC(/C=C/S(=O)(=O)c4ccccc4)CC3)cc2)cc(C(=O)NCc2c(C)cc(C)[nH]c2=O)c1C)C1CCOCC1 | 82.8% (inactive)
Nc1nc(N)c2c(n1)NC(c1ccc(Cl)cc1)CC(c1cccc(Nc3ccncc3)c1)=N2 (stereo not drawn) | 75.5% (inactive)
C=C(c1ccc(C(=O)O)cc1)c1cc2c(cc1C)C(C)(C)CCC2(C)C | 79.7% (inactive) and 67.3% (inactive)

Compound | growth
O=C1OCC2=C1C(c1cccc([N+](=O)[O-])c1)c1cc3c(cc1N2CCO)CCC3 (stereo not drawn) | 31.3% (inactive)
CCN(CC)/C([O-])=c1\cccc\c1=C1\N=C(c2ccccc2)N=C1[n+]1ccc(-c2ccccc2)cc1 | 97.1% (inactive)
Cc1nc(-n2[nH]c(=O)ccc2=O)sc1N=Nc1ccccc1 | 94.3% (inactive)
Cc1ccc(-c2nc3nc(-c4ccccc4)nc(N4CCCNCC4)c3o2)cc1 | -27.1% (active)
O=C([C@H]1C[C@H]1c1ccc(S(F)(F)(F)(F)F)cc1)N1CCN(c2cc(Cl)ccc2C(F)(F)F)CC1 | 102% (inactive)
OB(O)c1ccsc1-c1nc2ccc3[nH]ncc3c2c2c1CCCC2 | 52.2% (inactive)
CC[C@]12CN3CCc4c([nH]c5ccccc45)[C@@](C(=O)OC)(c4cc5c(cc4OC)N(C)[C@H]4[C@@](O)(C(=O)OC)[C@H](OC(C)=O)[C@]6(CC)C=CCN7CC[C@]54[C@@H]76)CC(C3)[C@H]1O2 (stereo partly drawn) | 50.9% (inactive)
COC(=O)N/N=C/c1c[n+]([O-])c2ccccc2[n+]1[O-] | 22.7% (inactive)
Cn1ccnc1CN1CCSC(C(=O)Nc2ccccc2)C1 (stereo not drawn) | 81.5% (inactive)
CCNC(=O)Oc1ccc(/C(=C(/C)Cc2ccc(OC)cc2)c2ccc(OCCN(CC)CC)cc2)cc1 | 76.3% (inactive)
Cc1ccc(-c2nc(C#N)c(S(=O)(=O)N(C)C)o2)cc1 | 96.7% (inactive)
COCCn1cc(-c2nc(-c3cn(CCOC)c4ncccc34)cs2)c2ccccc21 | 67.8% (inactive)
Nc1nc2ccccc2c2c(=O)c3ccc(Cl)cc3sc12 | 99.1% (inactive)
CC[C@]1(O)CC2CN(CCc3c([nH]c4ccccc34)C(C(=O)OC)(c3cc4c(cc3OC)N(C=O)[C@H]3[C@@](O)(C(=O)OC)[C@H](OC(C)=O)[C@]5(CC)[C@@H]6C[C@@H]6CN6CC[C@]43[C@@H]65)C2)C1 (stereo partly drawn) | 22.5% (inactive)
CN1CCN(CCCN2c3ccccc3Sc3ccc(Cl)cc32)CC1 | 90.4% (inactive)
Nc1ncc(-c2ccc3ncnc(N4CCc5ccc(Cl)cc54)c3c2)cc1C(F)(F)F | 17.3% (inactive)
CC(C)(C)c1cc(NC(=O)Nc2ccc(-c3cn4c(n3)sc3cc(OCCN5CCOCC5)ccc34)cc2)no1 | 35.7% (inactive) and -26.2% (active)
CC1(Cc2ccccc2)CC2=C(C(=O)O1)C(c1ccccc1)NC(=O)N2 (stereo not drawn) | 97.4% (inactive)
COc1cc(C=O)ccc1Oc1ccc([N+](=O)[O-])cc1[N+](=O)[O-] | 94.2% (inactive)
